Measurements taken from ChEMBL document CHEMBL3988442, “University of Dundee, Small-Polar-MMV Screening Library” (2021).
For part of these data: Results with a measured potency or affinity are listed apart.

Legend:
Parameters in all cases: scale not given: direction of the effect not stated beside the values
[1] = molecular target: Protein translocase subunit SecA (Escherichia coli (strain K12)) (UniProt P10408); assay: Assay to Identify E. coli SecA ATPase Inhibitors; format: functional; conditions: 30 µM
[2] = molecular target: T1, Ubiquitin-activating enzyme e1, putative (Leishmania donovani (strain BPK282A1)) (UniProt E9BSI1); assay: Leishmania donovani Ubiquitin Activating Enzyme (LdE1); format: functional; conditions: 30 µM
T1 sequence (whole entry): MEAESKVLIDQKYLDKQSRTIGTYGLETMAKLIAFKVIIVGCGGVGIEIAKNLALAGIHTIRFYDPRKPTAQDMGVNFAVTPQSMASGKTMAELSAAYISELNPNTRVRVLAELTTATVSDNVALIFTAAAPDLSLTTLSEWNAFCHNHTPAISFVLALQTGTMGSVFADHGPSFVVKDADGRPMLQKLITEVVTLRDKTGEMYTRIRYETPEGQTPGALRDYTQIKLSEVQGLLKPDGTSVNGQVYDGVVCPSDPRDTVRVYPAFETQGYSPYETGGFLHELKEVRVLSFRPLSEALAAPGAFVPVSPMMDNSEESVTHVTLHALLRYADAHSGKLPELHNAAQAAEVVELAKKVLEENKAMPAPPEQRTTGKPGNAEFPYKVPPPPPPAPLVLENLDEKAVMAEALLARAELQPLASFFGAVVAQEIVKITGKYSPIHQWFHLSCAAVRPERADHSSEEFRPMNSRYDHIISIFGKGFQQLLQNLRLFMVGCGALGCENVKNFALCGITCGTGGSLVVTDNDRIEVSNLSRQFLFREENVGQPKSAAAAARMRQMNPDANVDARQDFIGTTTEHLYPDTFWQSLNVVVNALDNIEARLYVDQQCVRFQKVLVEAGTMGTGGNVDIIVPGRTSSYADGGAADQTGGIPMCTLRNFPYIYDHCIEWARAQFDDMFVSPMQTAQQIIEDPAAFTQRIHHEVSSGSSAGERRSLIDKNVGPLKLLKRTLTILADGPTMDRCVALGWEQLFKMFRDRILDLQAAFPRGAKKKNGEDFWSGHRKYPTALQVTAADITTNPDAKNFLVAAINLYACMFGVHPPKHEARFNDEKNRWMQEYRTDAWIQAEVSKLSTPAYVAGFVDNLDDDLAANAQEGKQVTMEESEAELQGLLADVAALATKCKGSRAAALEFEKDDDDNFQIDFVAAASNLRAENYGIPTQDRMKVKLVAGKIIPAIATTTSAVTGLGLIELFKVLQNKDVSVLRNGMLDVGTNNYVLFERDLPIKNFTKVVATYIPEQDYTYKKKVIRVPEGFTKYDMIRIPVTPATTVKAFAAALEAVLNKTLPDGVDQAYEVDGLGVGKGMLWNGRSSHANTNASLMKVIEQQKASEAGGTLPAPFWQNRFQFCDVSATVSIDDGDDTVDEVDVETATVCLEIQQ

[3] = molecular target: AMP-activated protein kinase, AMPK (Homo sapiens) (UniProt P54646+O43741+P54619+Q9UGJ0+Q9Y478+Q13131+Q9UGI9); assay: AMP-dependent Kinase enzyme assay. An in vitro enzyme assay that detects ADP turnover that is directly proportional to AMPK activity. This uses naive AMPK that is activated during the assay with MK-8722; format: functional; conditions: 30 µM
[4] = molecular target: Sialic acid-binding Ig-like lectin 9 (Homo sapiens) (UniProt Q9Y336); assay: Hs-Siglec9 ALPHAscreen SOP 20170721; conditions: 10 µM
Trypanosoma cruzi = assay: Trypanosoma cruzi phosphomannomutase and mannose-1-phosphate guanylyltransferase assay; format: functional; conditions: 10 µM
[5] = molecular target: T2, Arginase-2, mitochondrial (Homo sapiens) (UniProt P78540); assay: in vitro enzyme assay to detect the production of urea directly proportional to the activity of Arginase II; format: functional; conditions: 33.3 µM; also: in the data most compounds retested in dose-response had high values
T2 sequence (whole entry): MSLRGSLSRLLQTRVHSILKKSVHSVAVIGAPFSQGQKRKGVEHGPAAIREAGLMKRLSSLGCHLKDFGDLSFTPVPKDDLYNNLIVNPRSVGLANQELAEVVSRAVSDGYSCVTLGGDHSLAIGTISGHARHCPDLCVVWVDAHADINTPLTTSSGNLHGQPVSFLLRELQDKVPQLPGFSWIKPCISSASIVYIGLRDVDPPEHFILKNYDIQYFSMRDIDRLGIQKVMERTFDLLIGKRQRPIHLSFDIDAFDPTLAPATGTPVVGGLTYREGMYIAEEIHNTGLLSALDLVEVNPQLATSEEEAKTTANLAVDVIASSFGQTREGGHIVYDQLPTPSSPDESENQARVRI

[6] = molecular target: T3, Proteasome subunit beta (Trypanosoma cruzi) (UniProt O96673); assay: Trypanosoma cruzi proteasome chymotrypsin-like activity (TcProtChymo) assay.; also: in the data most compounds retested in dose-response had high values; format: functional; conditions: 9.37 µM
T3 sequence (whole entry): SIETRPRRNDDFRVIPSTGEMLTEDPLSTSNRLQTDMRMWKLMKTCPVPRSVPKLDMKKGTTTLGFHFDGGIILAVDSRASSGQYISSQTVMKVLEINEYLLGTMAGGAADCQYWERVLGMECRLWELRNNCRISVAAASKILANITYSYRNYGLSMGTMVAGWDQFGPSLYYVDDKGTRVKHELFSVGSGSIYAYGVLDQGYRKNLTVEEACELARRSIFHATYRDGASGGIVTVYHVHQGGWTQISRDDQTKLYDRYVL

Homo sapiens = organism: Homo sapiens; assay: To identify inhibition of the IFN signalling (Jak-Stat) pathway via expression of an eGFP reporter gene under the control of an IFN-stimulated response element (ISRE) containing MxA promoter.; format: functional; conditions: 30 µM
[7] = molecular target: T4, Tyrosyl-tRNA synthetase, putative (Trypanosoma cruzi (strain CL Brener)) (UniProt Q4DSP6); assay: Trypanosoma cruzi tyrosyl tRNA synthetase (TcYRS) _High Tyrosine SOP; format: functional; conditions: 30 µM; also: in the data most compounds retested in dose-response had high values
T4 sequence (whole entry): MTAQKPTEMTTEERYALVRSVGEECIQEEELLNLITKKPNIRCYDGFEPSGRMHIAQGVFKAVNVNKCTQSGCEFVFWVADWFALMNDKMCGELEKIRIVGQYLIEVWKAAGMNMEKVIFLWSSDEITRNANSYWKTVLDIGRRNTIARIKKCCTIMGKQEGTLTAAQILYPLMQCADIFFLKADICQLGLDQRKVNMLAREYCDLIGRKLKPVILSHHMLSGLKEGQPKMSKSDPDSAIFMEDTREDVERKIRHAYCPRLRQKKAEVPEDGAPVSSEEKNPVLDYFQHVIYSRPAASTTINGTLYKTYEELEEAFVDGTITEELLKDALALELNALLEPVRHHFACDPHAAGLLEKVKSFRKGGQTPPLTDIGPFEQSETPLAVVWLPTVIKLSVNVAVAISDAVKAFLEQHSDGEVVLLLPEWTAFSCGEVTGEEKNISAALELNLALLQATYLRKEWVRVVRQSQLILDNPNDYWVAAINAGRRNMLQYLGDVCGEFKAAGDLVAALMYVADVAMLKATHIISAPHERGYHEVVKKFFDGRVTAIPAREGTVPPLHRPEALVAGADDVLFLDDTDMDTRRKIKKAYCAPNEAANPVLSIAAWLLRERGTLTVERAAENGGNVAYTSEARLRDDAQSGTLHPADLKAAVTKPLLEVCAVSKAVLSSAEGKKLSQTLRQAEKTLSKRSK

[8] = molecular target: T4, Tyrosyl-tRNA synthetase, putative (Trypanosoma cruzi (strain CL Brener)); assay: Trypanosoma cruzi tyrosyl tRNA synthetase (TcYRS) SOP; format: functional; conditions: 30 µM
[9] = molecular target: Chromo domain-containing protein 1 (Saccharomyces cerevisiae (strain ATCC 204508 / S288c) (Baker's yeast)) (UniProt P32657); assay: ScCHD-1 Enzyme Inhibition Assay; format: functional; conditions: 30 µM; also: in the data most compounds retested in dose-response had high values
Sequence of Chromo domain-containing protein 1 (Saccharomyces cerevisiae (strain ATCC 204508 / S288c) (Baker's yeast)) (P32657 whole entry, the tested form may be a part): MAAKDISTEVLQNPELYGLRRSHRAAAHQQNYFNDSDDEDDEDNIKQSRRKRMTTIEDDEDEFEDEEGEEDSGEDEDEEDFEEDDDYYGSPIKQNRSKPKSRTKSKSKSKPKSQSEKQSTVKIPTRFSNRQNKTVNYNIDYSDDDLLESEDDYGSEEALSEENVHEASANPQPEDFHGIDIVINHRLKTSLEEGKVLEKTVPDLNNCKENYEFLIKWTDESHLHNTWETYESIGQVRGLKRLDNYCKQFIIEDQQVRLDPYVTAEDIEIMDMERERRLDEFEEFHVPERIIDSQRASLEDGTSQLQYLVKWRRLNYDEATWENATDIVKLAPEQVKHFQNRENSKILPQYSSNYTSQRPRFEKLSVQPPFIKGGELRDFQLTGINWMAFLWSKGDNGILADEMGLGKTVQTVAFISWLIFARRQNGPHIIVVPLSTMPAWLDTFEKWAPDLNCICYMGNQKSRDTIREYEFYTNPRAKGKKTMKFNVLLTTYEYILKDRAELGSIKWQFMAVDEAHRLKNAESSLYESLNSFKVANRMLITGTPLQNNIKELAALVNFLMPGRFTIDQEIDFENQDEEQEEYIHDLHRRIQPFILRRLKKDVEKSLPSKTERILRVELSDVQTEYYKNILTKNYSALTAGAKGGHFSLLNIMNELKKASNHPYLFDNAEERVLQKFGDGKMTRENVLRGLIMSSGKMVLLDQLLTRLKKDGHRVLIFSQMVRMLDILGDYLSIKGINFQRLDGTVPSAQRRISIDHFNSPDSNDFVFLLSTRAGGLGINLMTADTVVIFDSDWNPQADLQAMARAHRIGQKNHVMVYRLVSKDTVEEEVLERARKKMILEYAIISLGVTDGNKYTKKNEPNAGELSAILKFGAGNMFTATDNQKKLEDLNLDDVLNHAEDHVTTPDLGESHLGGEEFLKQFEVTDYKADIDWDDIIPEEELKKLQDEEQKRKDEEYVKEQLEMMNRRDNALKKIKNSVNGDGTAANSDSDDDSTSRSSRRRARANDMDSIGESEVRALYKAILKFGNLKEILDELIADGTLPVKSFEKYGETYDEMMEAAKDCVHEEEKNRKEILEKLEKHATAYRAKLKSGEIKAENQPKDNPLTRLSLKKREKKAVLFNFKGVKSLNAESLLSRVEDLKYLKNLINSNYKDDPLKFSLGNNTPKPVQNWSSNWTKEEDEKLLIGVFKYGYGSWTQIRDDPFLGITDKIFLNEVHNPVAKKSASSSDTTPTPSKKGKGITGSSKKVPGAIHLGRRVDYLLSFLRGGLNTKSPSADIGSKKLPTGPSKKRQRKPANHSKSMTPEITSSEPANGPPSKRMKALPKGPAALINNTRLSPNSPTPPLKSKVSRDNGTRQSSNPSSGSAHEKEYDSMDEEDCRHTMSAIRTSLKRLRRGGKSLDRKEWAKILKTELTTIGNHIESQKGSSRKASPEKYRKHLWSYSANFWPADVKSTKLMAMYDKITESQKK

Sequence of Protein translocase subunit SecA (Escherichia coli (strain K12)) (P10408 whole entry): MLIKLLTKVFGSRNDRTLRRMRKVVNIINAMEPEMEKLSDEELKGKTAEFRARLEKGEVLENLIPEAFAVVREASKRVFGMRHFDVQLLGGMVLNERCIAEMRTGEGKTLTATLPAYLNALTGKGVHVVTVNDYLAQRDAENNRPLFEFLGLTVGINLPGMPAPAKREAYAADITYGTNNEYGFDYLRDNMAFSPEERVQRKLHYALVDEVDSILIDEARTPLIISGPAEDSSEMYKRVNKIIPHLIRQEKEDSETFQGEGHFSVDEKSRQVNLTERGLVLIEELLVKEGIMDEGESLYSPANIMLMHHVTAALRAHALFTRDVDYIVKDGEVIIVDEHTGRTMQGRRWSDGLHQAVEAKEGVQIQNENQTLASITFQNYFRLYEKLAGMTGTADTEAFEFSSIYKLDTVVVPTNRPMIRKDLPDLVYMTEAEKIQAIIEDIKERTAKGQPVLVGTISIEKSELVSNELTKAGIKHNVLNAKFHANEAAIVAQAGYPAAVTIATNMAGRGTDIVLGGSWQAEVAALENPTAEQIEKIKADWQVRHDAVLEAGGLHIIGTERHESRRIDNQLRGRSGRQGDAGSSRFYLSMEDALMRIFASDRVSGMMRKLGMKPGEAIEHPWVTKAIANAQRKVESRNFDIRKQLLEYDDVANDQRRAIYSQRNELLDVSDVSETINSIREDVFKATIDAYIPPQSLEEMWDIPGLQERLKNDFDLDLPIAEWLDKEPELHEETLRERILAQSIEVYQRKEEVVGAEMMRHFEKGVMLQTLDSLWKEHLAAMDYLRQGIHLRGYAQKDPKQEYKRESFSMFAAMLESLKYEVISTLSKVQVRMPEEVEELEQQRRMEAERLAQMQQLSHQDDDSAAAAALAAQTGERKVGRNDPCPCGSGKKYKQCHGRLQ
Sequence of Sialic acid-binding Ig-like lectin 9 (Homo sapiens) (Q9Y336 whole entry): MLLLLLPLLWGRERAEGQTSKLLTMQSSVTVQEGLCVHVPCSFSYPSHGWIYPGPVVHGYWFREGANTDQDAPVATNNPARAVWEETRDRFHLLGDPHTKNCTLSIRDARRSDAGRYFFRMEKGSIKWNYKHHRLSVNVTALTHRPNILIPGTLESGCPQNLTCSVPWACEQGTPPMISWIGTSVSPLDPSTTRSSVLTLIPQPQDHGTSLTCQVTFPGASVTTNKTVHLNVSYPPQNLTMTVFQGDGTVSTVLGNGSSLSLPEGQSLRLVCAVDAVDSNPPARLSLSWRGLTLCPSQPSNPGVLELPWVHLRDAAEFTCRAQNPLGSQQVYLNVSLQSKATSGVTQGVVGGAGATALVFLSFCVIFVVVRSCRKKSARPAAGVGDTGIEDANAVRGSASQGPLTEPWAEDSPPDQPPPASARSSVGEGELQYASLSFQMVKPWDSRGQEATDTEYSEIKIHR

Compound	Percent Effect [1] [%]	Percent Effect [2] [%]	Percent Effect [3] [%]	Percent Effect [4] [%]	Percent Effect (Trypanosoma cruzi) [%]	Percent Effect [5] [%]	Percent Effect [6] [%]	Percent Effect (Homo sapiens) [%]	Percent Effect [7] [%]	Percent Effect [8] [%]	Percent Effect [9] [%]
CC(C)(C)NC(=O)C1CSCN1S(=O)(=O)c1ccc(F)cc1 (stereo unspecified)	-1.95	6.33	3.86	-0.312	-4	-4.52	15.4	21.8	7.29	20.2	-14.6
CN1C(=O)C[C@@H]2[C@@H]1CCN2C(=O)c1ccc[nH]1	-5.79	-2.74	1.46	3.04	-1.59	-3.99	10.7	17.1	1.04	6.17	0.233
CCS(=O)(=O)N1C[C@H]2CCC[C@@]2(COc2ccccn2)C1	-2.05	12	-6.57	2.8	-0.393	-6.16	10.5	33	2.12	5.13	-1.39
CCn1cnnc1C1CCN(C(=O)COCCc2ccccc2)CC1	-1.96	7.79	0.519	-7.71	5	-5.26	6.71	-1.88	-2.86	2.35	-12.8
Cc1cnn(C2CN(Cc3ccc4c(c3)OCCO4)C2)c1	-0.648	-2.67	-8.78	1.34	-2.04	-1.56	19.9	8.06	8.2	16.1	-8.99
Cc1nc(O)c2nnn(C[C@H]3CCCN3C(=O)c3cccc(F)c3)c2n1	-3.34	-1.35	8.18	1.91	-3.36	-3.48	-0.936	9.46	2.15	1.3	7.79
CCc1ccc(CN2CCC3(CC2)CC(N2CCN(C)CC2)CO3)cc1 (stereo unspecified)	-9.52	0	7.52	5.26	-0.293	-2.23	11.6	-0.446	4.32	5.13	14
COc1ccc(CN2CC[C@H]3[C@H]2CCN3C(=O)c2cnn(C)c2)cc1	-0.777	13.5	4.48	-12.3	-3.23	2.87	12.2	9.65	1.08	7.69	-5.75
O=C1CC(c2ccncc2)C2(CCN(C(=O)c3ccc[nH]3)CC2)N1 (stereo unspecified)	-2.27	18.9	-1.68	-16.4	4.01	-5.41	8.86	14.6	3.24	15.4	-0.00396
Cc1nn(C)c2cn(C(C)C(=O)NCc3cccnc3)nc12 (stereo unspecified)	-2.07	14.7	-8.7	5.87	1.77	-6.16	17.9	20.4	-4.23	10.3	-9.99
O=C(NCCNc1ccccn1)N1CCSCC1	-7.13	5.41	23.3	-0.67	-4.43	0.802	6.67	5.29	1.48	1.24	-1.12
O=C(O)c1ccc(S(=O)(=O)Nc2ccc(Cl)c(F)c2)c(F)c1	-2.14	-2.7	-7.96	15.3	1.04	1.6	-1.08	8.28	-13.3	-18.5	-4.26
CC(C)CS(=O)(=O)CC(=O)N(C)Cc1ccc(OC(F)F)cc1	-4.46	2.7	4.52	-5.18	-1.74	0.476	15.2	12.9	-0.529	9.76	-2.02
CCc1nnc2n1CCN(C(=O)c1cc3ccc(F)cc3nc1C)C2	-5.47	15.6	4.64	3.18	1.12	-3.92	6.59	-1.03	11.7	21.9	-6.09
COCC(=O)N1CCN(Cc2coc(-c3cccc(F)c3)n2)CC1	-5.28	0	2.98	4.95	-2.62	0	1.18	9.99	8.74	7.32	1.75
COc1cccc(S(=O)(=O)N2CCn3cnc(COCC4CC4)c3C2)c1	-2.27	2.67	2.22	0.793	0.386	-33.1	3.93	7.62	3.12	5	-4.77
CC(C)n1cc(C(=O)N2Cc3ccccc3OC3(CCOCC3)C2)cn1	-4.16	9.46	5.88	-5.24	-8.1	-9.05	14.5	28.1	-3.23	-1.3	-13.3
CCOc1ccc(CC(CNC(=O)c2ccoc2)C(N)=O)cc1 (stereo unspecified)	-5.97	13	-355	-18.6	8.13	-3.16	16.7	7.68	7.62	21.2	-16.2
Cn1ccnc1CNC(=O)N(CCCO)C1CCCc2ccccc21 (stereo unspecified)	-2.21	5.26	-1.41	-4.25	2.43	-3.55	-3.36	8.36	2.13	10.4	-9.5
CCc1nccn1C1CCCN(C(=O)Cc2n[nH]c3ccccc23)C1 (stereo unspecified)	-3.99	3.8	8.48	8.66	-4.62	3.66	-0.858	1.26	2.08	15.2	-2.38
O=C(CCN1CCOC(Cn2cccn2)C1)NC1CCCC1 (stereo unspecified)	-6.8	19	-3.66	-3.31	3.59	0.215	15.4	4.11	8.33	5.06	-15.2
